Source: PubChem BioAssay (NCI)
Compounds without any hit were thinned out: in the full panel of roughly 79,000, 15% have a hit. Active and inactive are the calls of the source. No stated cut-off is given here; in the data, active means growth inhibition above about 70%; inactive means the rest.

Key:
[1] = NCI Yeast Anticancer Drug Screen. Data for the wt1 strain (AID 149);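 further: 0% = growth of vehicle-treated wt1 cultures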; details: S. cerevisiae wt1 strain (SPY 50644) growth inhibition, active compounds read high
Method in brief: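 Compounds are added to wt1 yeast cultures. Growth is then measured. Inhibition is expressed relative to vehicle-treated controls.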

[2] = NCI Yeast Anticancer Drug Screen. Data for the rad50EPP+ strain (AID 151);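 further: 0% = growth of vehicle-treated control cultures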; details: S. cerevisiae rad50 mutant strain, active compounds read high
Method in brief: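 In this screen, rad50EPP+ yeast were exposed to compounds. Growth inhibition was scored against vehicle-treated controls.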

[3] = NCI Yeast Anticancer Drug Screen. Data for the mgt1 strain (AID 153); details: S. cerevisiae mgt1 mutant growth inhibition, active compounds read high
Method in brief: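 mgt1 strain exposed; growth vs vehicle control recorded as inhibition.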

[4] = NCI Yeast Anticancer Drug Screen. Data for the rad50 strain (AID 155);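 further: 0% = growth of vehicle-only cultures of the same strain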; details: S. cerevisiae rad50 strain growth inhibition, active compounds read high
Method in brief: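 Inhibition values express reduced yeast growth in compound-treated cultures relative to vehicle-treated controls.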

[5] = NCI Yeast Anticancer Drug Screen. Data for the mec2-1 strain (AID 157); details: S. cerevisiae mec2-1 strain, active compounds read high
Method in brief: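 Vehicle-treated cultures served as reference for growth inhibition of compound-exposed mec2-1 yeast.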

[6] = NCI Yeast Anticancer Drug Screen. Data for the rad14 strain (AID 159);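 further: 0% = growth of vehicle-treated control cultures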; details: S. cerevisiae rad14 strain growth inhibition, active compounds read high
Method in brief: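 A mutant yeast strain defective in DNA damage repair is treated with compound; inhibition of its growth is scored against untreated, vehicle-exposed cultures.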

[7] = NCI Yeast Anticancer Drug Screen. Data for the sgs1 mgt1 strain (AID 161);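 further: 0% = growth of cultures given vehicle only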; details: S. cerevisiae sgs1 mgt1 strain, active compounds read high
Method in brief: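 Mutant yeast exposed to compound; growth scored against vehicle-only wells.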

[8] = NCI Yeast Anticancer Drug Screen. Data for the CLN2oe strain (AID 163);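 further: 0% = growth of vehicle-only control cultures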; details: S. cerevisiae CLN2oe strain, active compounds read high
Method in brief: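 Inhibition relative to vehicle-treated yeast is reported. Cells: strain with genetic alteration in cell-cycle control, grown with compound.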

[9] = NCI Yeast Anticancer Drug Screen. Data for the cln2 rad14 strain (AID 165);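 further: 0% = growth equal to vehicle treated cultures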; details: S. cerevisiae cln2 rad14 strain, active compounds read high
Method in brief: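 Each compound was tested on cln2 rad14 yeast. Inhibition of growth was calculated against vehicle-exposed controls.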

[10] = NCI Yeast Anticancer Drug Screen. Data for the bub3 strain (AID 167); details: S. cerevisiae bub3 mutant strain, active compounds read high
Method in brief: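 Steps: expose the mutant yeast strain to compound; grow alongside vehicle-treated cultures; measure growth; express inhibition against the vehicle cultures.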

[11] = NCI Yeast Anticancer Drug Screen. Data for the wt2 strain (AID 169);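 further: 0% = growth of vehicle-treated yeast cultures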; details: S. cerevisiae wt2 strain growth inhibition, active compounds read high
Method in brief: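 Inhibition of yeast growth was determined after compound treatment, normalised to controls receiving only vehicle.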

[12] = NCI Yeast Anticancer Drug Screen. Data for the mlh1 strain (AID 171);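 further: 0% = growth of vehicle-treated control cultures of the same strain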; details: S. cerevisiae mlh1 strain growth inhibition, active compounds read high
Method in brief: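 Vehicle-normalised growth inhibition of a repair- or checkpoint-altered yeast strain following compound treatment.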

[13] = NCI Yeast Anticancer Drug Screen. Data for the sgs1 strain (AID 173);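 further: 0% = growth of vehicle-only control cultures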; details: S. cerevisiae sgs1 mutant, active compounds read high
Method in brief: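 Screen format: yeast with repair or checkpoint alterations, compound exposure, growth read relative to vehicle.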

[14] = NCI Yeast Anticancer Drug Screen. Data for the mlh1 rad18 strain (AID 175); details: S. cerevisiae mlh1 rad18 strain growth inhibition, active compounds read high
Method in brief: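 Vehicle-treated cultures served as the reference for growth inhibition in a yeast strain carrying DNA damage repair alterations exposed to each compound.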

[15] = NCI Yeast Anticancer Drug Screen. Data for the rad18 strain (AID 177); details: S. cerevisiae rad18 mutant growth inhibition, active compounds read high
Method in brief: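 Test articles were incubated with altered yeast defective in DNA damage repair. Results are given as inhibition of growth versus vehicle.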

[16] = at 5.0 µM (retest, dose inferred, filed as 0.5)
[17] = at 50.0 µM (retest, dose inferred, filed as 5.0)

Measured: growth inhibition

O=[N+]([O-])c1cccc2nc3ccccc3c(NCCC[N+]3([O-])CCOCC3)c12
active: [1]; at 100.0 µM 87% | [2]; at 33.0 µM 79% | [2]; at 100.0 µM 92% | [3]; at 100.0 µM 85% | [4]; at 11.0 µM 88% | [4]; at 33.0 µM 94% | [4]; [17] 92% | [4]; at 50.0 µM 83.4% | [4]; at 100.0 µM 95% | [5]; at 11.0 µM 89% | [5]; at 33.0 µM 97% | [5]; [17] 98% | [5]; at 50.0 µM 82.8% | [5]; at 100.0 µM 97% | [6]; at 3.7 µM 87% | [6]; at 11.0 µM 96% | [6]; at 33.0 µM 98% | [6]; at 100.0 µM 97% | [7]; [16] 73% | [7]; [17] 93% | [7]; at 50.0 µM 79.6% | [8]; at 100.0 µM 91% | [9]; [16] 86% | [9]; [17] 98% | [9]; at 50.0 µM 94.6% | [10]; [17] 75% | [10]; at 100.0 µM 84% | [11]; at 100.0 µM 93% | [12]; at 100.0 µM 92% | [13]; at 3.7 µM 79% | [13]; at 11.0 µM 85% | [13]; at 33.0 µM 89% | [13]; at 100.0 µM 93% | [14]; [16] 71% | [14]; [17] 98% | [14]; at 50.0 µM 94.5% | [15]; at 1.2 µM 95% | [15]; at 3.7 µM 95% | [15]; at 11.0 µM 96% | [15]; at 33.0 µM 97% | [15]; at 100.0 µM 95%
inactive: [1]; at 1.2 µM -78% | [1]; at 3.7 µM 5% | [1]; at 11.0 µM 16% | [1]; at 33.0 µM 47% | [2]; at 1.2 µM 6% | [2]; at 3.7 µM 19% | [2]; at 11.0 µM 42% | [3]; at 1.2 µM 1% | [3]; at 3.7 µM 5% | [3]; at 11.0 µM 17% | [3]; at 33.0 µM 55% | [4]; at 1.2 µM 37% | [4]; at 3.7 µM 65% | [4]; [16] 37% | [5]; at 1.2 µM 7% | [5]; at 3.7 µM 41% | [5]; [16] 9% | [6]; at 1.2 µM 38% | [8]; at 1.2 µM -15% | [8]; at 3.7 µM -13% | [8]; at 11.0 µM 10% | [8]; at 33.0 µM 55% | [10]; at 1.2 µM -9% | [10]; at 3.7 µM -13% | [10]; [16] -6% | [10]; at 11.0 µM -9% | [10]; at 33.0 µM 14% | [10]; at 50.0 µM 34.4% | [11]; at 1.2 µM -3% | [11]; at 3.7 µM -1% | [11]; at 11.0 µM 3% | [11]; at 33.0 µM 34% | [12]; at 1.2 µM 1% | [12]; at 3.7 µM 5% | [12]; at 11.0 µM 21% | [12]; at 33.0 µM 62% | [13]; at 1.2 µM 63%

Cc1ccc2oc(-c3cccc(N)c3)nc2c1
inactive: [1]; at 1.2 µM 0% | [1]; at 3.7 µM -4% | [1]; at 11.0 µM 2% | [1]; at 33.0 µM 0% | [1]; at 100.0 µM 5% | [2]; at 1.2 µM 1% | [2]; at 3.7 µM 2% | [2]; at 11.0 µM 10% | [2]; at 33.0 µM 23% | [2]; at 100.0 µM 36% | [3]; at 1.2 µM -6% | [3]; at 3.7 µM -13% | [3]; at 11.0 µM -4% | [3]; at 33.0 µM 6% | [3]; at 100.0 µM 24% | [4]; at 1.2 µM -3% | [4]; at 3.7 µM 4% | [4]; [16] -7% | [4]; at 11.0 µM 1% | [4]; at 33.0 µM 12% | [4]; [17] 10% | [4]; at 50.0 µM 17.4% | [4]; at 100.0 µM 29% | [5]; at 1.2 µM -2% | [5]; at 3.7 µM -3% | [5]; [16] -10% | [5]; at 11.0 µM 3% | [5]; at 33.0 µM 3% | [5]; [17] 13% | [5]; at 50.0 µM 3.95% | [5]; at 100.0 µM 8% | [6]; at 1.2 µM 1% | [6]; at 3.7 µM 3% | [6]; at 11.0 µM 9% | [6]; at 33.0 µM 18% | [6]; at 100.0 µM 27% | [7]; [16] 10% | [7]; [17] 48% | [7]; at 50.0 µM -18.8% | [8]; at 1.2 µM -5% | [8]; at 3.7 µM -6% | [8]; at 11.0 µM -4% | [8]; at 33.0 µM 6% | [8]; at 100.0 µM 15% | [9]; [16] -42% | [9]; [17] -2% | [9]; at 50.0 µM 27.5% | [10]; at 1.2 µM -6% | [10]; at 3.7 µM -3% | [10]; [16] 9% | [10]; at 11.0 µM 9% | [10]; at 33.0 µM 23% | [10]; [17] 36% | [10]; at 50.0 µM 23.4% | [10]; at 100.0 µM 35% | [11]; at 1.2 µM -3% | [11]; at 3.7 µM -2% | [11]; at 11.0 µM -2% | [11]; at 33.0 µM 1% | [11]; at 100.0 µM 11% | [12]; at 1.2 µM -4% | [12]; at 3.7 µM 6% | [12]; at 11.0 µM -2% | [12]; at 33.0 µM 2% | [12]; at 100.0 µM 21% | [13]; at 1.2 µM -1% | [13]; at 3.7 µM 0% | [13]; at 11.0 µM 2% | [13]; at 33.0 µM 5% | [13]; at 100.0 µM 10% | [14]; [16] -7% | [14]; [17] 28% | [14]; at 50.0 µM -6% | [15]; at 1.2 µM -2% | [15]; at 3.7 µM -4% | [15]; at 11.0 µM 3% | [15]; at 33.0 µM 17% | [15]; at 100.0 µM 53%

CN(Cc1cccc2ccccc12)Cc1cccc2ccccc12
active: [4]; [17] 76% | [10]; [17] 87% | [10]; at 50.0 µM 73.7%
inactive: [1]; at 1.2 µM 1% | [1]; at 3.7 µM 1% | [1]; at 11.0 µM -1% | [1]; at 33.0 µM -2% | [1]; at 100.0 µM -1% | [2]; at 1.2 µM -1% | [2]; at 3.7 µM 5% | [2]; at 11.0 µM 24% | [2]; at 33.0 µM 34% | [2]; at 100.0 µM 36% | [3]; at 1.2 µM -2% | [3]; at 3.7 µM -3% | [3]; at 11.0 µM -7% | [3]; at 33.0 µM -2% | [3]; at 100.0 µM 3% | [4]; at 1.2 µM 0% | [4]; at 3.7 µM -3% | [4]; [16] 1% | [4]; at 11.0 µM 7% | [4]; at 33.0 µM 6% | [4]; at 50.0 µM 60.5% | [4]; at 100.0 µM 9% | [5]; at 1.2 µM -2% | [5]; at 3.7 µM -2% | [5]; [16] 15% | [5]; at 11.0 µM -3% | [5]; at 33.0 µM 1% | [5]; [17] 26% | [5]; at 50.0 µM 16.7% | [5]; at 100.0 µM 11% | [6]; at 1.2 µM 0% | [6]; at 3.7 µM 2% | [6]; at 11.0 µM 0% | [6]; at 33.0 µM 13% | [6]; at 100.0 µM 30% | [7]; [16] 2% | [7]; [17] 51% | [7]; at 50.0 µM 59.7% | [8]; at 1.2 µM -3% | [8]; at 3.7 µM -6% | [8]; at 11.0 µM -18% | [8]; at 33.0 µM -15% | [8]; at 100.0 µM -17% | [9]; [16] -17% | [9]; [17] 10% | [9]; at 50.0 µM 33.2% | [10]; at 1.2 µM -2% | [10]; at 3.7 µM 1% | [10]; [16] -12% | [10]; at 11.0 µM -25% | [10]; at 33.0 µM 6% | [10]; at 100.0 µM 2% | [11]; at 1.2 µM -2% | [11]; at 3.7 µM 0% | [11]; at 11.0 µM -4% | [11]; at 33.0 µM 3% | [11]; at 100.0 µM 9%
